Data as given in PMC4336329 (PLoS ONE, 2015).
Among all 310,000 compounds or so, about 14,000 (4.5%) showed an effect of 50% or more. Effects have a minus sign here. This excerpt belongs to a sample that is enriched for strong results.

Molecular target: human ether-à-go-go-related gene (hERG) potassium channel (human, UniProt Q12809)
Assay: primary screen, population patch clamp on CHO cells stably expressing hERG; higher = less effect of the substance
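Also: peak tail current of the secondary pulse compared with the same well before compound.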

Chain of human ether-à-go-go-related gene (hERG) potassium channel (Q12809 whole entry, looked up): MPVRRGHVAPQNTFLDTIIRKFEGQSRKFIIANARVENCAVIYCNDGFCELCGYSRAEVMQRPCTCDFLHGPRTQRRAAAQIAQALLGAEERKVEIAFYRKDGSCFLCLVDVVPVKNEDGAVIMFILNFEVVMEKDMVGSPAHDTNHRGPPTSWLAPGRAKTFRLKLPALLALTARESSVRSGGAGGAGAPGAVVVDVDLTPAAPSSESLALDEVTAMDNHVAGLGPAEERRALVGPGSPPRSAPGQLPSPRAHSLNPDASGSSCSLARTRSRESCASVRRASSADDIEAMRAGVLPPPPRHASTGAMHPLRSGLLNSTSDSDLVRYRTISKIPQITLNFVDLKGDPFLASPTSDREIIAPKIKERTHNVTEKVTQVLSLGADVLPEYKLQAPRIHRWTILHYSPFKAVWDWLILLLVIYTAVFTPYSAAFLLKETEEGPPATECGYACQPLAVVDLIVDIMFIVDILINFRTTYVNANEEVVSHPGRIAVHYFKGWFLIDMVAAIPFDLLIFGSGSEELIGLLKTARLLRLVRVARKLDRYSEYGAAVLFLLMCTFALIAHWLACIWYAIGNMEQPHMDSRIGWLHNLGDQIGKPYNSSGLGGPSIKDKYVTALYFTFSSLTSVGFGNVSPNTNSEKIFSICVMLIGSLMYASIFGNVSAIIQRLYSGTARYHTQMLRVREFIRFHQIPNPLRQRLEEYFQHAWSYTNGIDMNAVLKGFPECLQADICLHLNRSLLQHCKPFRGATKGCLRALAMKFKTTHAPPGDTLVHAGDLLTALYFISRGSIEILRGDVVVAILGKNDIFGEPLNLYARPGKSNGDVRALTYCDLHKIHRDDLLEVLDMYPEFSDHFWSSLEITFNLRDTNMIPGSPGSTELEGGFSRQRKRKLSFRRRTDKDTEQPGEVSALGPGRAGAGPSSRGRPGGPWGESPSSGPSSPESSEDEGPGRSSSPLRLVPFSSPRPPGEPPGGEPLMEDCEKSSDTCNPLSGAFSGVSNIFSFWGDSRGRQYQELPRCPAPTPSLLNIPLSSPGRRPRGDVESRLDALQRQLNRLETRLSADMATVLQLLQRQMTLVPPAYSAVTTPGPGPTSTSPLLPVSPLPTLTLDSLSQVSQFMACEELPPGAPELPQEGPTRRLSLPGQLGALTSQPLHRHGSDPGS

Compared with CCCc1c(C(=O)N/N=C/c2ccccc2C(F)(F)F)nnn1-c1nonc1N, O=C(NCCCN1CCN(c2ccccc2)CC1)Nc1ccccc1C(F)(F)F is lower in “hERG current change (%, negative = inhibition) at 10uM” value: 11.8% for the first, -49.3% for the second.

Going from CC(C)c1ccc(CNc2ccc3c(c2)ncn3C)cc1 to CCOc1ccc2c(c1)nc(NCCCO)n2Cc1ccccc1, the “hERG current change (%, negative = inhibition) at 10uM” value falls from 9.16% to -20.3%.

First: CC(C)(C)OC(=O)N1CCC[C@H]1c1nnc(SCc2ccccc2Cl)o1
Second: CC(C)(C)OC(=O)N1CCC[C@H]1c1nnc(SCc2c(Cl)cccc2Cl)o1
The “hERG current change (%, negative = inhibition) at 10uM” value of the first is higher: -5.07% for the first, -57.5% for the second.

First: CC(C)(C)OC(=O)N1CCC[C@H]1c1nnc(SCc2c(F)cccc2Cl)o1
Second: COc1cc(C)nc(N2CCCC(C(=O)Nc3cccc(Cl)c3C)C2)n1 (centres unmarked)
The “hERG current change (%, negative = inhibition) at 10uM” value of the first is higher: 2.16% for the first, 0.916% for the second.

Going from Cc1ccccc1CNc1nnnn1C to Cc1ccccc1NC(=O)NCCCN1CCN(C)CC1, the “hERG current change (%, negative = inhibition) at 10uM” value rises from 12.4% to 28.1%.

Going from Br.O=C(CN1CCSC1=NCc1ccccc1)c1ccccc1 to Br.O=C(CN1CCSC1=NCc1ccccc1)c1ccc(Cl)cc1, the “hERG current change (%, negative = inhibition) at 10uM” value falls from -23.5% to -53.9%.

Going from Br.O=C(CN1CCSC1=NCc1ccccc1)c1ccc(Cl)c(Cl)c1 to O=C(Nc1cc(Cl)cc(Cl)c1)N1CCCN(Cc2ccccc2)CC1, the “hERG current change (%, negative = inhibition) at 10uM” value falls from -17.7% to -76.3%.

Going from C=CCNC(=O)c1c(-c2c(F)cccc2Cl)noc1C to CCN(CCn1cccn1)C(=O)c1cc(COc2c(F)cccc2F)on1, the “hERG current change (%, negative = inhibition) at 10uM” value rises from -1.62% to 0.76%.

Going from Cc1ccc(S(=O)(=O)N2CCC(C(=O)N3CCC[C@H]3C(=O)NCC(C)C)CC2)cc1 to Cc1ccc(S(=O)(=O)NCCC(=O)N2CCCCCC2)cc1, the “hERG current change (%, negative = inhibition) at 10uM” value falls from 13.8% to 1.86%.

First: Cl.N=c1sccn1CC(=O)NCCc1ccc(Cl)cc1
Second: O=C(Nc1ccccc1)N1CCN(Cc2ccc(Cl)cc2)CC1
The “hERG current change (%, negative = inhibition) at 10uM” value of the first is higher: -26.3% for the first, -33.8% for the second.

Compared with CC(C)N=c1cc2n(-c3ccc(Cl)cc3)c3ccccc3nc-2cc1Nc1ccc(Cl)cc1, COc1ccc(NC(=O)Cn2c(=O)c(C)nc3ccccc32)cc1Cl is lower in “hERG current change (%, negative = inhibition) at 10uM” value: 35.9% for the first, -2.07% for the second.

Going from CCN(Cc1ccncc1)C(=O)c1ccc(C)o1 to CCN(Cc1ccncc1)C(=O)c1ccc(Br)o1, the “hERG current change (%, negative = inhibition) at 10uM” value rises from -0.494% to 1.66%.

CCN(Cc1ccncc1)C(=O)c1cc(COc2ccc(F)cc2F)on1 and CCN(Cc1ccncc1)C(=O)c1cc(COc2c(F)cccc2F)on1 are the same in “hERG current change (%, negative = inhibition) at 10uM” value: -36% for the first, -36% for the second.

Going from COc1cccc(OCc2cc(C(=O)N(C)Cc3nc4ccccc4[nH]3)no2)c1 to Cc1cccc(C)c1OCc1cc(C(=O)N(C)Cc2nc3ccccc3[nH]2)no1, the “hERG current change (%, negative = inhibition) at 10uM” value falls from -37.1% to -70.6%.

Going from CCN(Cc1ccncc1)C(=O)c1cc(COc2ccc(C)c(C)c2)on1 to CCN(Cc1ccncc1)C(=O)c1cc(COc2c(C)cccc2C)on1, the “hERG current change (%, negative = inhibition) at 10uM” value falls from -69.5% to -75.3%.

Compared with CCN(Cc1ccccc1)C(=O)c1cc(COc2c(F)cccc2F)on1, CCN(Cc1ccncc1)C(=O)c1cc(COc2ccc(OC)cc2Cl)on1 is lower in “hERG current change (%, negative = inhibition) at 10uM” value: 3.85% for the first, -22.6% for the second.

Compared with CCN(Cc1ccncc1)C(=O)c1ccco1, Cc1cc(C)cc(C(=O)Nc2cccc(NC(=O)c3ccco3)c2)c1 is higher in “hERG current change (%, negative = inhibition) at 10uM” value: -73.5% for the first, -14.2% for the second.

Compared with CC(=O)c1ccc(OCc2cc(C(=O)N(C)Cc3nc4c(C)cccc4[nH]3)no2)cc1, CCN(CCn1cccn1)C(=O)c1cc(COc2ccc(F)c(F)c2)on1 is lower in “hERG current change (%, negative = inhibition) at 10uM” value: -10.7% for the first, -96% for the second.

First: CCN(CC(=O)NC1CCS(=O)(=O)C1)S(=O)(=O)c1cc(C)ccc1C (centres unmarked)
Second: CCOCCCNC(=O)C(C)NS(=O)(=O)c1ccc(C)cc1 (centres unmarked)
The “hERG current change (%, negative = inhibition) at 10uM” value of the first is higher: 10.2% for the first, 4.29% for the second.

First: CN(C)c1ccc(CCc2ccc(N)cc2)cc1
Second: CCOc1cc(N(CC)CC)ccc1/C=C(/C#N)c1nc2ccccc2[nH]1
The “hERG current change (%, negative = inhibition) at 10uM” value of the first is higher: 19.9% for the first, 0.119% for the second.

First: Cc1sc(NC(=O)c2ccco2)c(CN2CCN(c3ccccc3)CC2)c1C
Second: Cc1cccc(C)c1NC(=O)NCCCN1CCN(c2ccccc2)CC1
The “hERG current change (%, negative = inhibition) at 10uM” value of the first is higher: 7.18% for the first, -41.1% for the second.

Compared with O=c1[nH]c2ccccc2nc1-c1cccs1, COc1ccccc1NC(=O)CSCc1cc(=O)n2ccsc2n1 is higher in “hERG current change (%, negative = inhibition) at 10uM” value: 1.66% for the first, 13.3% for the second.

Going from C/C(=C\C(=O)c1cccnc1)Nc1ccc(O)cc1 to COc1cccc(C(=O)O/N=C(\N)c2ccccn2)c1, the “hERG current change (%, negative = inhibition) at 10uM” value rises from -6.35% to -2.49%.

First: NC(=O)c1nc(-c2ccco2)nc2c1[nH]c(=O)n2-c1ccc(Cl)c(Cl)c1
Second: CCN(CCn1cccn1)C(=O)c1cc(COc2ccc(F)cc2Cl)on1
The “hERG current change (%, negative = inhibition) at 10uM” value of the first is higher: -9.13% for the first, -15.4% for the second.

Going from COC(=O)c1ccccc1NC(=O)NCc1ccccc1 to COC(=O)c1sccc1NC(=O)Nc1ccccc1C, the “hERG current change (%, negative = inhibition) at 10uM” value rises from -3.24% to 9.22%.

First: Cc1c(C(=O)OC2CCC(C)CC2)[nH]c2c1C(=O)CCC2 (centres unmarked)
Second: CCCc1c2c(cc3c(=O)cc(C(=O)OCC)oc13)CCCC2
The “hERG current change (%, negative = inhibition) at 10uM” value of the first is lower: -3.25% for the first, -0.971% for the second.

Compared with Cc1ccc(NS(=O)(=O)c2ccc(-c3csc(C)n3)s2)c(C)c1, Cc1ccc(N=C2C(=O)Nc3ccccc32)cc1C is lower in “hERG current change (%, negative = inhibition) at 10uM” value: 16% for the first, 7.9% for the second.

Going from O=C1C2C3c4ccccc4C(c4ccccc43)[C@@H]2C(=O)N1c1ccccn1 (some centres unmarked) to CN(CC(=O)O/N=C(\N)c1ccccn1)S(=O)(=O)c1ccccc1, the “hERG current change (%, negative = inhibition) at 10uM” value falls from 5.6% to -4.98%.

Going from O=C(N/N=C/c1ccc(OC(F)F)cc1OC(F)F)c1cccc(S(=O)(=O)N2CCOCC2)c1 to CC(C)C(C)NC(=O)CSc1ccc(S(=O)(=O)N2CCOCC2)cn1 (centres unmarked), the “hERG current change (%, negative = inhibition) at 10uM” value rises from -33.1% to -1.56%.

Going from COC(=O)Cn1ncn2c(cc3oc(C)cc32)c1=O to COc1cc(OC)cc(C(=O)Nn2cc(C(=O)N3CCN(C)CC3)c3ccccc3c2=O)c1, the “hERG current change (%, negative = inhibition) at 10uM” value falls from 13.1% to 2.72%.

Compared with CCN(CC(=O)Nc1ccc(OC)cc1)C(=O)COc1cccc2c1OC(C)(C)C2, CCn1c(SCC(=O)Nc2ccc(N3CCOCC3)cc2)nnc1-c1ccc(OC)cc1 is lower in “hERG current change (%, negative = inhibition) at 10uM” value: -14.1% for the first, -14.8% for the second.

Compared with c1ccc(C2CCCN(Cc3nc(CC4CC4)no3)CC2)cc1 (centres unmarked), Cc1ccccc1C1CCCN(Cc2nc(CC3CC3)no2)C1 (centres unmarked) is lower in “hERG current change (%, negative = inhibition) at 10uM” value: 2.97% for the first, -12.7% for the second.

Going from c1ccc(OCc2noc(CN3CC[C@@H]4CCCC[C@H]4C3)n2)cc1 to C=CCC1(CC=C)CCCN1Cc1nc(COc2ccccc2)no1, the “hERG current change (%, negative = inhibition) at 10uM” value falls from 0.704% to -11.5%.

First: c1ccc(CN2CCCC3(CCCN(Cc4nc(COc5ccccc5)no4)C3)C2)cc1 (centres unmarked)
Second: c1ccc(CN2CCCC3(CCCN(Cc4nc(CC5CC5)no4)C3)C2)cc1 (centres unmarked)
The “hERG current change (%, negative = inhibition) at 10uM” value of the first is lower: -69.3% for the first, -52.1% for the second.

Compared with O=C(Nc1ccc(F)cc1F)N1CCCN(CCOc2ccccc2)CC1, O=C(Nc1ccc2ccccc2c1)N1CCCN(CCOc2ccccc2)CC1 is lower in “hERG current change (%, negative = inhibition) at 10uM” value: -45.2% for the first, -66% for the second.

Going from Cc1noc(C)c1NC(=O)NCCN1CCN(Cc2ccccc2)CC1 to O=C(NCCN1CCN(Cc2ccccc2)CC1)Nc1cc(Cl)cc(Cl)c1, the “hERG current change (%, negative = inhibition) at 10uM” value falls from 13.7% to -75.2%.

Going from Cc1ccccc1NC(=O)NCCCN1CCN(c2ccccc2)CC1 to O=C(NCCN1CCN(c2ccccc2)CC1)Nc1ccccc1Br, the “hERG current change (%, negative = inhibition) at 10uM” value falls from -50.7% to -52.1%.

First: COc1ccccc1NC(=O)NCCN1CCN(c2cccc(Cl)c2)CC1
Second: COc1ccccc1NC(=O)NCCCN1CCN(c2cccc(Cl)c2)CC1
The “hERG current change (%, negative = inhibition) at 10uM” value of the first is higher: -9.6% for the first, -73.7% for the second.

Compared with CCCN1CCN(C(=O)Nc2ccc(OCC)cc2)CC1, O=C(NCCN1CCN(c2ccccc2)CC1)Nc1ccc(Cl)cc1 is lower in “hERG current change (%, negative = inhibition) at 10uM” value: -1.93% for the first, -45.5% for the second.

Going from O=C(NCCN1CCCCC1)Nc1ccccc1 to O=C(NCCN1CCOCC1)Nc1ccccc1, the “hERG current change (%, negative = inhibition) at 10uM” value rises from -23.2% to -6.63%.

First: COc1ccc(N2CCN(CCNC(=O)Nc3cc(Cl)ccc3OC)CC2)cc1
Second: O=C(NCCN1CCN(c2ccccc2)CC1)Nc1cccc(Cl)c1
The “hERG current change (%, negative = inhibition) at 10uM” value of the first is higher: 3.23% for the first, -55.7% for the second.

Going from CCOC(=O)C(CSCc1ccccc1)NC(=O)OC(C)(C)C (centres unmarked) to O=C(Nc1ccccc1)N1CCN(Cc2ccccc2)CC1.O=C(O)C(=O)O, the “hERG current change (%, negative = inhibition) at 10uM” value rises from -14.8% to 11.9%.

First: CC(C)c1nc(SCC(=O)N2CCCC2)c2c(=O)n(C)c(=O)n(C)c2n1
Second: O=C(NC(=S)N1CCCC1)c1cccc([N+](=O)[O-])c1
The “hERG current change (%, negative = inhibition) at 10uM” value of the first is lower: -21.8% for the first, 19.9% for the second.

Going from CCCCNC(=O)CCCCCNS(=O)(=O)c1ccc(OC)cc1 to COCCNS(=O)(=O)c1cccc2cccnc12, the “hERG current change (%, negative = inhibition) at 10uM” value falls from 13.8% to 11.6%.

Compared with O=C(NCCN1CCN(c2ccccc2)CC1)Nc1cccc(Br)c1, O=C(NCCN1CCN(c2cccc(Cl)c2)CC1)Nc1ccccc1 is higher in “hERG current change (%, negative = inhibition) at 10uM” value: -58.1% for the first, -35.1% for the second.

First: Cc1ccc(NC(=O)NCCN2CCN(c3ccccc3)CC2)cc1Cl
Second: O=C(NCCN1CCN(c2ccccc2)CC1)Nc1ccccc1Cl
The “hERG current change (%, negative = inhibition) at 10uM” value of the first is higher: 16.7% for the first, -43.3% for the second.
